In PubChem BioAssay AID687022 (Broad Institute, 2013):
Out of some 1,000 compounds screened, about 360 (36%) were called active.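 How the source made its calls: active means Fitted curve of melting temperature shift crosses the 1.0 threshold at or below the sample's highest valid tested concentration; inconclusive means Flat fit with activity 30 to 70, or invalid fit; inactive means Opposite direction, flat within 30, or no crossing.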 A selection follows.

target: Fibroblast growth factor 22 (Homo sapiens) (UniProt Q9HCT0); assay: FGF22 ligand-induced thermal stabilization – biophysical, thermal shift, cherry-pick, FGF22 synaptogenesis inhibitor project, dose response (AID 687022); conditions: recombinant FGF22 thermal shift, SYPRO orange melting; series mostly up to 38 µM; further: reference of the scale not given here
Sequence (Q9HCT0 whole entry, looked up): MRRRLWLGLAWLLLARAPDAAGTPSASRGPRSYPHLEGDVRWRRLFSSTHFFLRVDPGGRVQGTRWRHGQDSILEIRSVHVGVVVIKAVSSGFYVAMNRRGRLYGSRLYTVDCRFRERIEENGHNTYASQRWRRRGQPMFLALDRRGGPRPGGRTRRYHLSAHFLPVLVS

Structure (SMILES) | Tm shift activity
O=C(NCCc1c[nH]c2ccccc12)C(=O)NCC1CCCO1 (stereo not drawn) | inactive
N#CCC(=O)Nc1ccc(C(=O)NCCc2c[nH]c3ccccc23)cc1 | inactive
COc1cccc(S(=O)(=O)Nc2ccc3c(c2)[C@@H]2C[C@H](CC(=O)NC4CCCCC4)O[C@@H](CO)[C@@H]2O3)c1 | inactive
C=CCC1c2cccc(C(=O)O)c2C(=O)N1c1cccc(OC)c1 (stereo not drawn) | inactive
COCC(=O)Nc1ccc2c(c1)[C@H]1C[C@@H](CC(=O)NCc3ccccn3)O[C@H](CO)[C@H]1O2 | inactive
CCOC(=O)c1c(C)oc2cc(Br)c(O)c(Br)c12 | inactive
C[C@H]1CN([C@@H](C)CO)C(=O)c2cc(NS(=O)(=O)c3ccc(Cl)cc3)ccc2O[C@@H]1CN(C)C(=O)Nc1ccc2c(c1)OCO2 | inactive
CCC(=O)N1[C@H](CO)[C@@H](c2ccccc2)[C@H]1CN(C)C(=O)CN1CCOCC1 | inactive
O=C(c1cccc(F)c1)N1C[C@H]2[C@@H](c3ccccc31)[C@@H](CO)N2C(=O)c1ccccn1 | inactive
CCOc1ccc(NC(=O)c2cccc(-n3cccc3)c2)cc1S(=O)(=O)N1CCOCC1 | inactive
CC(C)NC(=O)N1[C@H](CO)[C@H](c2ccccc2-c2ccc(F)cc2)[C@@H]1C#N | inactive
O=C(O)C1CCN(S(=O)(=O)Cc2ccccc2)CC1 | inactive
COc1ccc(NC(=O)CN(c2ccc(C(C)C)cc2)S(=O)(=O)c2c(C)noc2C)cc1OC | inactive
CO[C@@H]1CN(C)C(=O)c2cc(NC(=O)C3CCCC3)ccc2OC[C@H](C)N(CCC(F)(F)F)C[C@H]1C | inactive
NS(=O)(=O)c1ccc2c(c1)C(=NO)c1cc(S(N)(=O)=O)ccc1-2 | inactive
Oc1c(CN2CCOCC2)cc(CN2CCOCC2)c(O)c1O | inactive
O=C(Nc1ccccc1Cl)N1[C@H](CO)[C@@H]2c3ccccc3NC[C@@H]21 | inactive
COc1ccc(NS(=O)(=O)c2cc(N=Nc3c(O)[nH]c(=O)[nH]c3=O)ccc2Cl)cc1 | inactive
COc1ccccc1C(=O)N1C[C@H]2[C@@H](c3ccccc31)[C@H](CO)N2C(=O)C1CCCCC1 | inactive
N#C[C@@H]1[C@@H](c2ccc(C3=CCCCC3)cc2)[C@H](CO)N1S(=O)(=O)c1ccccc1 | inactive
Cc1cccc(C(=O)NNC(=O)c2ccc(NS(=O)(=O)c3cccs3)cc2)c1C | inactive

Structure (SMILES) | Tm shift activity
COc1ccccc1NC(=O)c1ccc(NC(=O)COC(=O)c2ccc(O)cc2)cc1 | inactive
COc1ccccc1N(C)S(=O)(=O)c1ccc(C(=O)Nc2ccc(C(N)=O)cc2)cc1 | inactive
CCC(C)N(C(=O)COc1ccc(-c2nnco2)cc1)C1CCS(=O)(=O)C1 (stereo not drawn) | inactive
O=C(Nc1cccc(S(=O)(=O)N2CCCCC2)c1)C1=NN(c2ccccc2)C(=O)CC1 | inactive
COc1cccc(NC(=O)N[C@@H]2CC[C@@H](CC(=O)Nc3ccccc3)O[C@H]2CO)c1 | inactive
CN(C)CC(=O)Nc1ccc2c(c1)[C@H]1C[C@@H](CC(=O)NCC3CC3)O[C@H](CO)[C@H]1O2 | inactive
COC(=O)[C@]1(C)N[C@H](c2ccc(-c3ccccc3)cc2)[C@@H]2C(=O)N(C)C(=O)[C@@H]21 | inactive
Cc1ccc(S(=O)(=O)Nc2ccc3c(c2)CC(=O)N([C@H](C)CO)C[C@@H](C)[C@H](CN(C)C(=O)Nc2ccccc2)O3)cc1 | inactive
COc1ccc(C(=O)Nc2ccccc2N2CCOCC2)cc1S(=O)(=O)N1CCOCC1 | inactive
O=C(N[C@@H]1C=C[C@@H](CC(=O)N2CCCCC2)O[C@@H]1CO)c1cccc(F)c1 | inactive
O=C(c1ccccc1F)N1CC(=O)N2[C@@H](CO)[C@H](c3ccc(-c4ccc(F)cc4)cc3)[C@@H]2C1 | inactive
Cc1ccccc1-c1ccccc1[C@@H]1[C@@H](C#N)N(C(=O)c2ccccc2)[C@H]1CO | inactive
CCOC(=O)[C@]12CCCC=C1N(Cc1ccccc1)C(=O)[C@H](CC(=O)NCC1CCCCC1)C2 | inactive
O=C(Nc1ccc2c(c1)OCO2)c1cnn2cccnc12 | inactive
C[C@H]1CN([C@@H](C)CO)C(=O)c2cc(NC(=O)CCC(F)(F)F)ccc2O[C@H]1CN(C)CC1CC1 | inactive
C[C@H]1CN([C@@H](C)CO)C(=O)c2cc(NS(=O)(=O)c3ccccc3)ccc2O[C@@H]1CN(C)C | inactive
C[C@H](CO)N1C[C@H](C)[C@H](CN(C)S(=O)(=O)c2ccc(F)cc2)Oc2ccc(NC(=O)c3ccncc3)cc2C1=O | inactive
COc1cccc(NC(=O)OCCN2CCN(Cc3ccccc3)CCC2=O)c1 | inactive
O=C(Cn1[nH]c(=O)c2ccccc2c1=O)Nc1cccnc1 | inactive
COc1ccc(Br)cc1S(=O)(=O)Nc1ncccc1C | inactive
Cc1cccnc1NC(=O)CCCN1C(=O)c2ccccc2C1=O | inactive

Structure (SMILES) | Tm shift activity
Cc1ccc(-c2ccc([C@@H]3[C@@H](CO)N4C(=O)CN(C(=O)c5ccc(F)cc5)C[C@H]34)cc2)cc1 | inactive
Cc1cc(C(=O)O/N=C(\N)c2ccncc2)ccc1[N+](=O)[O-] | inactive
Cc1ccc(-n2c(O)c(C=NC3CCS(=O)(=O)C3)c3ccccc3c2=O)cc1C (stereo not drawn) | inactive
COCC(=O)NC[C@H]1[C@H](c2ccc(C3=CCCC3)cc2)[C@@H](CO)N1C(C)=O | inactive
C[C@H]1CN([C@@H](C)CO)C(=O)c2cc(NC(=O)Cc3ccccc3)ccc2O[C@H]1CN(C)Cc1ccc2c(c1)OCO2 | inactive
COc1cc(OC)cc(C(=O)Nc2nc3ccc(S(C)(=O)=O)cc3s2)c1 | inactive
Cc1ccc(S(=O)(=O)Nc2ccc3c(c2)C(=O)N([C@@H](C)CO)C[C@@H](C)[C@@H](CN(C)C)O3)cc1 | inactive
C[C@@H]1CN([C@H](C)CO)S(=O)(=O)c2ccc(C#CC3CC3)cc2O[C@H]1CN(C)C(=O)c1ccncc1 | inactive
CC(C)(CNCc1ccccc1)NS(=O)(=O)c1ccc(Cl)cc1 | inactive
CCCCNC(=O)c1onc(CSc2ccc(C(C)C)cc2)c1C(=O)O | 0.765% [at 5 µM] (inactive)
Cc1noc(C)c1S(=O)(=O)N(C)C[C@H]1Oc2ccc(NS(=O)(=O)c3cccs3)cc2C(=O)N([C@@H](C)CO)C[C@H]1C | inactive
COc1ccc(Nc2nnc(-c3ccncc3)s2)cc1Cl | inactive
CO[C@H](CN(C)S(=O)(=O)c1cccc(Cl)c1)[C@H](C)CN([C@@H](C)CO)S(=O)(=O)c1cccc(Cl)c1 | inactive
C[C@@H]1CN([C@@H](C)CO)C(=O)c2cccc(NC(=O)C3CC3)c2O[C@H]1CN(C)Cc1ccncc1 | inactive
O=C(C[C@@H]1C=C[C@H](NC(=O)Nc2cc(F)ccc2F)[C@H](CO)O1)Nc1ccc(-c2ccccc2)cc1 | inactive
CCC(=O)N(NC1=NS(=O)(=O)c2ccccc21)S(=O)(=O)c1ccc(C)cc1 | inactive
CC(C)(C)NC(=O)CN(C(=O)CNS(=O)(=O)c1ccc(Cl)cc1)c1ccc2c(c1)OCCO2 | inactive
O=[N+]([O-])c1ccc(Cl)c(S(=O)(=O)Nc2ccc(S(=O)(=O)N3CCOCC3)cc2)c1 | inactive
O=[N+]([O-])c1cccc(S(=O)(=O)Nc2ccc(S(=O)(=O)Nc3nccs3)cc2)c1 | inactive
CC(=O)c1ccc(NS(=O)(=O)c2ccc(N)cc2)cc1 | inactive
CC(=O)c1sc(NC(=O)c2cc(=O)c3ccccc3o2)nc1C | inactive

Structure (SMILES) | Tm shift activity
CCOc1ccc(N(CC(=O)NCCSc2ccccn2)S(=O)(=O)c2ccc(Cl)cc2)cc1 | inactive
N#C[C@@H]1[C@H](c2ccc(-c3cccnc3)cc2)[C@H](CO)N1C(=O)Nc1ccc(F)cc1 | inactive
CC(C)C#Cc1cnc2c(c1)C(=O)N([C@H](C)CO)C[C@H](C)[C@H](CN(C)C(=O)c1cnccn1)O2 | inactive
Cc1noc(C)c1NC(=O)Nc1ccc2c(c1)CC(=O)N([C@@H](C)CO)C[C@H](C)[C@@H](CN(C)Cc1ccc3c(c1)OCO3)O2 | inactive
CC(C)NC(=O)Nc1ccc2c(c1)C(=O)N([C@H](C)CO)C[C@H](C)[C@@H](CN(C)C(=O)NC(C)C)O2 | inactive
COc1cccc(NC(=O)N2C[C@H](O)COC[C@@H]3O[C@@H](CC(=O)NC4CCC4)CC[C@H]32)c1 | inactive
CSc1ccc(C(=O)NCC2CCN(C(=O)C(=O)c3cc4ccccc4o3)CC2)cc1 | inactive
COc1ccc(CCNS(=O)(=O)CCNC(=O)c2ccc3c(c2)OCO3)cc1 | inactive
C/C(CC(=O)Nc1cccc(Cl)c1Cl)=N\NC(=O)C(=O)NC1CCCCC1 | inactive
O=C(CC1CC1)N1CC2(C1)[C@H](c1ccccc1)[C@H](CO)N2C(=O)c1cnccn1 | inactive
COCC(=O)Nc1ccc2c(c1)OC[C@@H](C)N(C)C[C@H](C)[C@@H](OC)CN(C)C2=O | inactive
Cc1ccc(N(C(=O)c2csnn2)C(C(=O)NC2CCCC2)c2ccccn2)c(C)c1 (stereo not drawn) | inactive
O=C(C1CCCC1)N1CC2(C1)[C@H](c1ccccc1)[C@@H](CO)N2CC1CC1 | inactive
C[C@H]1CN([C@@H](C)CO)C(=O)c2cc(C3=CCCC3)cnc2O[C@H]1CN(C)C(=O)CN(C)C | inactive
Cc1cc(C(=O)Nc2cccc3c2O[C@@H](CN(C)C(=O)NC2CCCCC2)[C@@H](C)CN([C@H](C)CO)C3=O)n(C)n1 | inactive
Nc1n[nH]c(=S)n1/N=C1/C(=O)Nc2ccccc21 | inactive
O=C(COC(=O)CCCOc1ccc(Cl)cc1Cl)NCc1ccccc1 | inactive
Cc1ccc(NC(=O)COC(=O)Cn2cnc3c2c(=O)n(C)c(=O)n3C)cc1F | inactive
O=C(NCC[C@@H]1CC[C@@H](NS(=O)(=O)c2ccccc2)[C@@H](CO)O1)c1ccc2c(c1)OCO2 | inactive
COCC(=O)N(C)C[C@@H]1Oc2cc(C#C[C@H](C)O)ccc2S(=O)(=O)N([C@@H](C)CO)C[C@H]1C | inactive
